Measured values from PubChem BioAssay (Tox21).
Several values for one entry are separate records, joined by “and”; a condition that tells them apart may be missing. Identical values can stand only once. Inconclusive results are not listed. Where a call stands in place of a potency, no number is given. Where a structure was tested more than once in an assay, its records may differ in their call. Activity calls are given as the source filed them. Unless noted, calls follow the shape of the dose curve; as a rule, active = well fitted curve in the direction sought with a large enough effect in the repeat runs; inconclusive = weak or mixed curves; inactive = no such curve, though single readings can be large; an effect the other way counts as inactive or inconclusive. Starred links: 1 amine or outer side, 2 acyl side, 3 side chain; linkers in the order of their positions; H or OH if unused. Positions of bridges follow the written chain, without caps; N, C: chain ends. Non-standard residues stand in square brackets, D forms with d. Residues, ends and D or L forms follow the SMILES beside them. Chains are numbered I, II in the order given. Actinocin(9to1) = Cc1c2oc3c(C)ccc(C(=O)[*:1])c3nc-2c(C(=O)[*:2])c(N)c1=O; NMeV = CN[C@H](C(=O)O)C(C)C; Sar = CNCC(=O)O

Tests used:
[1] = molecular target: Aryl hydrocarbon receptor (Homo sapiens) (UniProt P35869); assay: qHTS assay to identify small molecule that activate the aryl hydrocarbon receptor (AhR) signaling pathway (AID 743085); also: nearly all actives have a fitted effect of over 15% in size; also: potency is read from the fitted curve at half-maximal effect;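 as to activation: HG2L7.5c1 human HepG2 liver cells with stably integrated DRE-driven firefly reporter; series mostly up to about 70 µM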
Chain of Aryl hydrocarbon receptor (Homo sapiens) (P35869 whole entry, looked up): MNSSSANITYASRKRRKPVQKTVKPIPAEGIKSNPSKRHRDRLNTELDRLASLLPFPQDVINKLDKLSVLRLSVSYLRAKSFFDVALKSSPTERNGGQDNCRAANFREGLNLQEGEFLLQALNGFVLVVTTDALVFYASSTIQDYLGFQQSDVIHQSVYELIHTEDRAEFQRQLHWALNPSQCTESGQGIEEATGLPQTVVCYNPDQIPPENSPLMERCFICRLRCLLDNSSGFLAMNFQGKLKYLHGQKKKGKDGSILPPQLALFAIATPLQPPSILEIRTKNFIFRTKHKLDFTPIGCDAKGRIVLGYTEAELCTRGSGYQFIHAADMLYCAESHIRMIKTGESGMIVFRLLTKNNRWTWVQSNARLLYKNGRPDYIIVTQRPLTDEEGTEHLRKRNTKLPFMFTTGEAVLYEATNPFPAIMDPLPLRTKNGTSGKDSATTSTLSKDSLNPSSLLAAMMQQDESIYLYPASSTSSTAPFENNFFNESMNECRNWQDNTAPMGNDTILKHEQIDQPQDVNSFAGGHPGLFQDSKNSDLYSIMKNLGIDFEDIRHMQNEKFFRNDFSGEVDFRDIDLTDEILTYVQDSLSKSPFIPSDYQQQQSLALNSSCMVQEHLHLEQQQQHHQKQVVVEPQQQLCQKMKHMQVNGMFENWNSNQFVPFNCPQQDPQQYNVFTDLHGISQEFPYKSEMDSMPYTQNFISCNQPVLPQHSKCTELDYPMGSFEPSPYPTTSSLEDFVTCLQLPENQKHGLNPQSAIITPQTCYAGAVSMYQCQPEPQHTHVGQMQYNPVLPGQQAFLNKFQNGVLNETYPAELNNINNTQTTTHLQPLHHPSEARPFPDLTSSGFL
How it was run: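 Compounds were tested in HepG2 hepatocellular carcinoma cells harbouring a stably integrated luciferase gene under control of 20 DREs. Increased reporter signal after 24 h treatment at 37C was taken as AhR activation.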

[2] = qHTS assay to identify small molecule antagonists of the peroxisome proliferator-activated receptor gamma (PPARg) signaling pathway - cell viability counter screen (AID 743194); also: nearly all actives have a fitted effect of over 55% in size; also: potency is read from the fitted curve at half-maximal effect
How it was run: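 PPARg-UAS-bla HEK293H cells were plated, rested 5 h at 37 C, then treated with compounds plus rosiglitazone (50 nM final) for 17 h at 37 C; viability was then read by CellTiter-Glo luminescence after 30 min at room temperature.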

[3] = qHTS assay for small molecule agonists of the antioxidant response element (ARE) signaling pathway - cell viability counter screen (AID 743203; calls by dose curve; also: nearly all actives have a fitted effect of over 55% in size; also: potency is read from the fitted curve at half-maximal effect)
How it was run: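 Measured in the same wells as the beta-lactamase ARE reporter, this read-out is CellTiter-Glo luminescence from HepG2 ARE-bla cells given compounds for 16 hrs.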

[4] = qHTS assay for small molecule activators of the heat shock response signaling pathway - cell viability counter screen (AID 743209); also: nearly all actives have a fitted effect of over 50% in size; also: potency is read from the fitted curve at half-maximal effect
How it was run: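 Same-well multiplex: after 2.5 h room-temperature incubation with LiveBLAzer B/G substrate and fluorescence reading, CellTiter-Glo reagent was added to HSE-bla HeLa cells that had received compound for 5 h at 37 C; luminescence read after 30 min.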

[5] = qHTS assay to identify aromatase inhibitors - cell viability counter screen (AID 743084);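 also: cells stimulated with testosterone during compound exposure; nearly all actives have a fitted effect of over 55% in size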; also: potency is read from the fitted curve at half-maximal effect
[6] = qHTS assay to identify small molecule that activate the aryl hydrocarbon receptor (AhR) signaling pathway - cell viability counter screen (AID 743086); also: nearly all actives have a fitted effect of over 45% in size; also: potency is read from the fitted curve at half-maximal effect
How it was run: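 HepG2-AhR-luc (HG2L7.5c1) cells, 4000/well, were preincubated 5 h at 37C, exposed to compound in qHTS format for 24 hr at 37C, then given CellTiter-Fluor for 30 min; viability was read as fluorescence in the reporter wells.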

[7] = molecular target: Peroxisome proliferator-activated receptor gamma (Homo sapiens) (UniProt P37231); assay: qHTS assay to identify small molecule antagonists of the peroxisome proliferator-activated receptor gamma (PPARg) signaling pathway (AID 743191; calls by dose curve; also: nearly all actives have a fitted effect of over 30% in size; also: potency is read from the fitted curve at half-maximal effect)
Chain of Peroxisome proliferator-activated receptor gamma (Homo sapiens) (P37231 whole entry, looked up): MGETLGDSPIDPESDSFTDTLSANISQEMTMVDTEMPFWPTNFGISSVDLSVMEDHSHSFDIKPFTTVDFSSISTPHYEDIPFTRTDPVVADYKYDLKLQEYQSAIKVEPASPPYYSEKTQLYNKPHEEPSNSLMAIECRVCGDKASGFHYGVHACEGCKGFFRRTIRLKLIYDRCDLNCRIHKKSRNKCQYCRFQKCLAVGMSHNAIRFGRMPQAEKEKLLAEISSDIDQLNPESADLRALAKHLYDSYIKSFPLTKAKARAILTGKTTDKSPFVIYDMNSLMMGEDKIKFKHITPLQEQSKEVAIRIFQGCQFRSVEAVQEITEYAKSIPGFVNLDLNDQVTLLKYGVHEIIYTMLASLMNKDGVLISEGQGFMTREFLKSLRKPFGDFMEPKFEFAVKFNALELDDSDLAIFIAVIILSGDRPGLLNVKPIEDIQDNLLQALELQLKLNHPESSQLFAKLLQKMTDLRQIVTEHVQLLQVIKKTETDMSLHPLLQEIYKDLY
How it was run: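 GeneBLAzer PPARg UAS-bla HEK293H cells carrying a UAS-driven beta-lactamase reporter were plated at 3000 cells/well, preincubated 5 h at 37C, then given compound for 17 h at 37C; LiveBLAzer B/G FRET substrate was read after 1 h at room temperature.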

[8] = qHTS assay for small molecule agonists of the antioxidant response element (ARE) signaling pathway (AID 743202; active = well fitted activation curve with a large enough effect in the signal ratio in the repeat runs, not every such curve was filed as active; the % refers to the signal ratio; also: potency is read from the fitted curve at half-maximal effect)
How it was run: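 Steps: seed ARE-bla HepG2 cells (2,000/well); incubate 5 h at 37 C; add compounds by pin tool; incubate 16 h at 37 C; add FRET substrate; read fluorescence after 2 h at RT.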

[9] = qHTS assay for small molecule activators of the heat shock response signaling pathway (AID 743210; active = well fitted activation curve with a large enough effect in the signal ratio in the repeat runs, with a control signal flat, not every such curve was filed as active; the % refers to the signal ratio; also: potency is read from the fitted curve at half-maximal effect;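 as to activation: HeLa cells with beta-lactamase reporter driven by heat shock elements; series mostly up to about 63 µM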)
How it was run: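 Activation of heat shock element-controlled beta-lactamase expression is measured in HeLa cells by LiveBLAzer FRET fluorescence, with compound exposure lasting 5 h at 37 C and substrate loading 2.5 h at room temperature.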

[10] = molecular target: Peroxisome proliferator-activated receptor gamma (Homo sapiens) (UniProt P37231); assay: qHTS assay to identify small molecule agonists of the peroxisome proliferator-activated receptor gamma (PPARg) signaling pathway (AID 743094; active = well fitted activation curve with a large enough effect in the signal ratio in the repeat runs, not every such curve was filed as active; the % refers to the signal ratio)
How it was run: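 Cell-based bla reporter, HEK293H background, PPARg-driven UAS. Pre-incubation 5 h, 37C, 5% CO2. Compound 17 h, 37C. Substrate 1 h RT; fluorescence.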

Row | Structure (SMILES) | Potency [1] | Potency [2] | Potency [3] | Potency [4] | Potency [5] | Potency [6] | Potency [7] | Potency [8] | Potency [9] | Potency [10]
1 | Nc1ccc2cc3ccccc3cc2c1 | 62.2 µM (active) and 8.63 µM (active) | inactive | inactive | inactive | – | – | – | – | – | –
2 | Nc1nc(=S)c2[nH]cnc2[nH]1 | – | 2.98 µM (active) | 3.86 µM (active) | inactive | inactive | inactive | inactive | 4.73 µM (active) | inactive | –
3 | Oc1ccc(Cl)cc1Cc1cc(Cl)ccc1O | – | 11.2 µM (active) and 3.89 µM (active) and 16.8 µM (active) | 27.8 µM (active) and 54.5 µM (active) | 22.3 µM (active) and inactive | – | inactive | 9.95 µM (active) and 26.6 µM (active) | – | – | inactive
4 | Cc1c2oc3c(C)ccc(C(=O)N[C@@H]4C(=O)N[C@H](C(C)C)C(=O)N5CCC[C@H]5C(=O)N(C)CC(=O)N(C)[C@@H](C(C)C)C(=O)O[C@@H]4C)c3nc-2c(C(=O)N[C@@H]2C(=O)N[C@H](C(C)C)C(=O)N3CCC[C@H]3C(=O)N(C)CC(=O)N(C)[C@@H](C(C)C)C(=O)O[C@@H]2C)c(N)c1=O (I: T[dV]P[Sar][NMeV] / II: T[dV]P[Sar][NMeV]; ester I:1-I:C, II:1-II:C; linker I:N-II:N via Actinocin(9to1)) | – | – | – | – | 7.48 µM (active) | 18.8 nM (active) and 14.9 µM (active) | – | – | inactive | –
5 | O=C1OC2(c3ccc(O)cc3Oc3cc(O)ccc32)c2ccccc21 | inactive | inactive | inactive | inactive | – | – | – | – | – | –
6 | O=C1Nc2ccccc2C1(c1ccc(O)cc1)c1ccc(O)cc1 | – | inactive | inactive | inactive | – | – | – | – | inactive | –
7 | CCN(CC)c1ccc2c(C)cc(=O)oc2c1 | – | inactive | inactive | inactive | – | – | – | – | 31.1 µM (active) | –
8 | CC[C@]1(O)C[C@@H]2CN(CCc3c([nH]c4ccccc34)[C@@](C(=O)OC)(c3cc4c(cc3OC)N(C)[C@H]3[C@@](O)(C(=O)OC)[C@H](OC(C)=O)[C@]5(CC)C=CCN6CC[C@]43[C@@H]65)C2)C1 | inactive | inactive | inactive | – | – | 16.8 µM (active) and 15 µM (active) | – | – | inactive | –
9 | CCN(CC)C(=S)SSC(=S)N(CC)CC | – | inactive | 27.9 µM (active) and inactive | inactive | 86.3 nM (active) and 44.3 nM (active) | – | – | 77 nM (active) and inactive | – | –
10 | O=C(O)Cn1cnnn1 | – | inactive | inactive | inactive | – | – | inactive | inactive | inactive | –
11 | c1cc(C(c2ccc(OCC3CO3)cc2)C(c2ccc(OCC3CO3)cc2)c2ccc(OCC3CO3)cc2)ccc1OCC1CO1 (stereo unspecified) | – | inactive | inactive | inactive | inactive | inactive | – | – | – | –
12 | COc1ccc(CCN(C)CCCC(C#N)(c2ccc(OC)c(OC)c2)C(C)C)cc1OC (stereo unspecified) | – | inactive | – | inactive | 27.3 µM (active) | – | – | – | – | –
13 | CCCCC(CC)COC(=O)CC(C(=O)OCC(CC)CCCC)S(=O)(=O)O (stereo unspecified) | – | – | 58.8 µM (active) and 54.5 µM (active) | 52.9 µM (active) | inactive | inactive | – | – | – | inactive
14 | C#CC(C)(CC)OC(=O)c1ccccc1C(=O)O (stereo unspecified) | – | inactive | inactive | inactive | – | – | inactive | inactive | inactive | –
15 | C=CC(=O)OCCCCCCOC(=O)C=C | inactive | inactive | inactive | 17.4 µM (active) | – | inactive | – | 10.9 µM (active) | – | –
16 | CC(C)(C)c1ccccc1 | – | – | inactive | inactive | – | – | – | inactive | inactive | –
17 | CC(C)(c1ccccc1)c1ccc(Nc2ccc(C(C)(C)c3ccccc3)cc2)cc1 | – | inactive | inactive | inactive | inactive | inactive | – | – | – | –
18 | CC(N)=O | – | – | inactive | inactive | inactive | inactive | – | inactive | inactive | inactive
19 | Nc1cc(Cl)c(-c2cc(Cl)c(N)cc2Cl)cc1Cl | – | 48.9 µM (active) and 17.4 µM (active) | 61.1 µM (active) and 21.7 µM (active) | 24.5 µM (active) | 48.5 µM (active) | inactive | – | – | – | –
20 | CC(=O)O[C@]1(C(C)=O)CC[C@H]2[C@@H]3C[C@H](C)C4=CC(=O)CC[C@]4(C)[C@H]3CC[C@@]21C | – | inactive | inactive | inactive | inactive | inactive | inactive | – | – | –
21 | OCCOCCN1CCN(C(c2ccccc2)c2ccc(Cl)cc2)CC1 (stereo unspecified) | – | inactive | inactive | inactive | inactive | – | – | inactive | – | inactive
22 | CC[C@H]1CN2CCc3cc(OC)c(OC)cc3[C@@H]2C[C@@H]1C[C@H]1NCCc2cc(OC)c(OC)cc21 | – | – | 24.4 µM (active) | 2.46 µM (active) and 10.6 µM (active) | 9.72 µM (active) | – | – | – | inactive | –
23 | NCCO | – | inactive | inactive | inactive | inactive | inactive | – | inactive | inactive | –
24 | Oc1c(Cl)cc(Cl)cc1Sc1cc(Cl)cc(Cl)c1O | inactive | – | – | 43.8 µM (active) and 49 µM (active) and inactive | – | inactive | – | – | inactive | –
25 | CC(C)(C)NCC(O)COc1ccccc1OCC1CCCO1 (stereo unspecified) | – | inactive | inactive | inactive | – | – | inactive | inactive | inactive | –
26 | CCCOC(=O)c1cc(O)c(O)c(O)c1 | 4.22 µM (active) and inactive | inactive | inactive | inactive | – | inactive | – | 15.3 µM (active) | inactive | inactive
27 | Cc1occc(=O)c1OC(=O)C(C)C | – | inactive | inactive | inactive | inactive | inactive | – | – | inactive | –
28 | CCCC(=O)c1ccccc1 | – | inactive | inactive | inactive | inactive | – | – | inactive | inactive | inactive
29 | COc1ccc(CCN2CCC(Nc3nc4ccccc4n3Cc3ccc(F)cc3)CC2)cc1 | – | 4.46 µM (active) and 26.6 µM (active) | 6.25 µM (active) and 26.6 µM (active) | 17.8 µM (active) and inactive | 26.6 µM (active) and 12.5 µM (active) | 23.7 µM (active) and 9.9 µM (active) | – | – | inactive | –
30 | Cc1ccc(S(=O)(=O)Oc2ccc(N=Nc3ccc(-c4ccc(N=Nc5c(O)ccc6cc(S(=O)(=O)O)cc(S(=O)(=O)O)c56)c(C)c4)cc3C)cc2)cc1 | – | inactive | inactive | inactive | 10.9 µM (active) and 10 µM (active) | 9.73 µM (active) and 14.1 µM (active) | – | – | inactive | –
